The text below walks through data of PubChem BioAssay (NCATS).

Results filed as inconclusive are left out. The source made the active and inactive calls. Unless noted, the call rests on the fitted dose curve; in most records, active means well fitted curve in either direction with a large enough effect (not every such curve was filed as active); inconclusive means small, poorly fitted or top-dose-only effect, or another doubt; inactive means flat fitted curve, though single readings scatter. A value given as a limit tells only on which side of the number the result lay.

The subject of test [1] is HIV-1 nucleocapsid protein NCp7 (binding to TG oligonucleotide). Description: HIV Nucleocapsid (AID 346; call rule not given here;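 further: potency means the concentration at half of the fitted maximal effect; potency is for inhibitors that block NC binding and lower polarization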). The following applies: HIV-1 NC / fluorescein-TGTGTGTG probe, fluorescence polarization. The method in brief: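 Fluorescence polarization readout: labelled TG4xF oligo (10 nM) with 100 nM nucleocapsid protein, high-salt (250mM NaCl) Hepes pH 7.5 buffer containing zinc and fresh reducing agents. Compounds added by pin tool; incubation 1 hr, room temperature.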

Test [2] addresses Lysosomal acid glucosylceramidase (Homo sapiens) (UniProt P04062). Description: Glucocerebrosidase-p2 (AID 348; in the data active means potency below about 10 µM; further: potency means the concentration at half of the fitted maximal effect). The note with it: purified GBA, blue fluorogenic substrate, 40 min. The method in brief:
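Compounds titrated from 0.6 nM upwards against 0.2 nM enzyme in pH 5.9 citric acid/KH2PO4, taurocholate, tween-20; blue fluorogenic substrate 80 uM, 40 min room temperature, stopped and read Ex 365/Em 440 for AC50.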

The nature of test [3]: AP1 Signaling Pathway (AID 357). Further: on the % scale 0 is the no-effect control and ±100 the full control effect. The note with it: ME-180 AP-1-bla reporter, EGF-induced, beta-lactamase ratio, 5 h; series mostly up to 17.2 µM. The method in brief: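 A ratiometric CCF4 readout (405 nm excitation; 460 and 530 nm emission) quantified AP-1-driven beta-lactamase in ME-180 cells after 5 h with compound and EC50 EGF; AC50 values were derived for activators and inhibitors.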

Test [4] deals with Cytochrome P450 1A2 (Homo sapiens) (UniProt P05177). Description: p450-cyp1a2 (AID 410; calls by dose curve; further: potency means the concentration at half of the fitted maximal effect). The note with it: recombinant CYP1A2, luciferin-ME demethylation, luminescence; series mostly up to 25.6 µM. The method in brief:
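Inhibition was calculated relative to 57 uM furafylline (full inhibition). The reaction used human CYP1A2 at 20nM with Luciferin-ME at its Km, 100uM, driven by an NADPH-regenerating system for 60 min at room temperature.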

A short description of test [5]: Stat Signaling Pathway (AID 446).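 Further: ME-180 cervical cancer cells given 40 pM IL-6 alongside compound; SIE-controlled beta-lactamase reporter measured as 460/530 nm FRET emission ratio; on the % scale 0 is the no-effect control and ±100 the full control effect.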 The note with it: ME-180 SIE beta-lactamase reporter, IL-6 stimulated, 5 h; series mostly up to 17.2 µM. The method in brief:
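Reporter line: ME-180 cervical carcinoma, SIE-beta-lactamase. Treatment: compound with 40 pM IL-6, 5 hrs, 37 C, in low-serum OPTI-MEM with 10 mM HEPES pH 7.3. Detection: 460/530 nm fluorescence.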

Test [6] addresses Glucocorticoid receptor (Homo sapiens) (UniProt P04150). Description: GR-EFC Redistribution (AID 451; calls by dose curve; further: potency means the concentration at half of the fitted maximal effect). The following applies: CHO-K1 GR-EFC translocation, beta-gal luminescence, 2 h. The method in brief: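 CHO-K1 cells expressing nuclear EA and GR-ED fragments of b-gal; compounds titrated up to 46 uM final, 2 h at 37 C. GR nuclear translocation read as complemented b-gal luminescence after 1 h RT detection.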

The target of test [7] is 3',5'-cyclic-AMP phosphodiesterase 4B (Homo sapiens) (UniProt Q07343). Description: qHTS Assay for Inhibitors of PDE-IV (AID 607; active means well fitted activation curve with a large enough effect in the main read-out, with a control signal flat, not every such curve was filed as active; further: % of control where 0% means no effect). The note with it: HEK293 ACTOne CNG channel cells, membrane potential fluorescence; series mostly up to 22.9 µM. The method in brief: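 Cell-based read-out of cAMP via a modified cyclic nucleotide-gated channel and membrane potential dye (535/590 nm) in HEK293 cells expressing PDE4 endogenously. Compounds tested up to 22.9 uM final; 100 uM RO 20-1724 reference.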
On the technique in general: In qHTS, concentration-response curves come from the screen itself.

Test [8] deals with Cytochrome P450 3A4 (Homo sapiens) (UniProt P08684). Description: qHTS Assay for Activators of Cytochrome P450 3A4 (AID 885; active means well fitted curve in the direction sought with a large enough effect; an effect the other way counts as inactive or inconclusive; further: nearly all actives have a fitted effect of over 65% in size). The note with it: recombinant CYP3A4, Luciferin-PPXE luminescence, 60 min; series mostly up to 57.1 µM. Put shortly: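 Signal was normalized against complete inhibition by 57 uM ketoconazole. The reaction used 20nM CYP3A4 with 25uM Luciferin-PPXE, 10-min compound preincubation and a 60-min NADPH-supported step at RT.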

The nature of test [9]: Primary qHTS for small molecule stabilizers of the endoplasmic reticulum resident proteome: Secreted ER Calcium Modulated Protein (SERCaMP) assay (AID 1508630; active means well fitted curve in the direction sought with a large enough effect; an effect the other way counts as inactive or inconclusive; further: on the % scale 0 is the no-effect control and ±100 the full control effect). The following applies: SH-SY5Y GLuc-SERCaMP (Gaussia luciferase released on ER calcium loss) secretion, thapsigargin, luminescence; series mostly up to 38.4 µM. Put shortly:
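GLuc-SERCaMP-expressing SH-SY5Y cells, pretreated 16 h with compound, are challenged with thapsigargin to empty ER calcium stores; after 4 h, coelenterazine is added directly to the medium and luminescence is imaged.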

A short description of test [10]: qHTS Assay for Lipid Storage Modulators (AID 1519; calls by dose curve). The note with it: Drosophila S3 cells, BODIPY lipid droplet/cell ratio, laser cytometry, cells loaded with oleic acid; for activity change, negative = inhibition: at 57.5 µM (top of the series). Put shortly:
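Cells seeded at 5,000 per well were treated with compounds over a concentration series and loaded with oleic acid (400 uM, as added). Lipid droplet fluorescence (488 nm excitation, 500-530 nm channel) was read by laser-scanning cytometry and normalized to 20 uM Triacsin C.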

For test [11], the target named is Ubiquitin carboxyl-terminal hydrolase 1 (Homo sapiens) (UniProt O94782). Description: Inhibitors of USP1/UAF1: Pilot qHTS (AID 504865; active means well fitted curve in the direction sought with a large enough effect; an effect the other way counts as inactive or inconclusive;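 further: rhodamine fluorescence freed from ubiquitin-rhodamine substrate followed over time; top concentration of the series differs between compounds; on the % scale 0 is the no-effect control and ±100 the full control effect; nearly all actives have a fitted effect of over 35% in size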). The note with it: purified USP1/UAF1, Ub-rhodamine cleavage fluorescence; series mostly up to 114 µM. The method in brief: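 1nM USP1/UAF1 + cpd, 15 min RT; start w/ Ub-Rho 150nM final; kinetic FL 480/540 nm, 6 reads q60 s. Buffer 50mM HEPES pH 7.8, 0.5mM EDTA, 1mM TCEP, 0.01% Tween-20, 0.1 mg/ml BSA.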

The target in test [12] is Mitogen-activated protein kinase 10 (Mus musculus) (UniProt Q61831). Description: JNK3 AlphaScreen Assay (AID 530).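 Further: kinase came from lysate of stimulated human HepG2 cells; signal reports phosphorylation of biotinylated GST-cJun 1-79 at Ser73 with 10 µM ATP; on the % scale 0 is the no-effect control and ±100 the full control effect.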 The note with it: JNK3 lysate, c-Jun phosphorylation; series mostly up to 57.1 µM. The method in brief:
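qHTS format: compounds tested as titrations against IL-1beta/TNF-alpha-activated HepG2 lysate JNK3 with biotin-GST-cJun substrate and 10 uM ATP at room temperature. Loss of anti-phospho-cJun AlphaScreen signal indicates inhibition.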

The nature of test [13]: NFAT Signaling Pathway (AID 444). The note with it: Jurkat NFAT-bla M1, carbachol, beta-lactamase ratio, 5 h; at 7.69 µM (top of the series). The method in brief:
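Jurkat cells with NFAT-driven β-lactamase reporter and co-expressed M1 receptor, stimulated with carbachol (final 1 uM, ~EC50), compound titration, 5 h at 37 °C. CCF4 loaded 1 h at RT; 460/530 nm ratio gave %activity and AC50.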

A short description of test [14]: qHTS Assay for Identification of Small Molecule Agonists for Hypoxia Response Element Signaling Pathway (AID 914; active means well fitted activation curve with a large enough effect in the signal ratio, with a control signal flat, not every such curve was filed as active; the % refers to the signal ratio; further: % of control where 0% means no effect). The following applies: ME-180 (cervical carcinoma) HRE-bla reporter, beta-lactamase ratio, CoCl2, 17 h; activation: stronger effect = higher value. The method in brief: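 qHTS titration; ME-180 HRE-bla cells; EC50 CoCl2 co-treatment, 17 h at 37 degrees Celsius; CCF4 dye, ex 405nm, em 460nm and 530nm; %Activity from ratio; AC50.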

Test [15] has as its target Cytochrome P450 3A4 (Homo sapiens) (UniProt P08684). Description: qHTS Assay for Inhibitors and Substrates of Cytochrome P450 3A4 (AID 884; active means well fitted curve in the direction sought with a large enough effect; an effect the other way counts as inactive or inconclusive; further: potency means the concentration at half of the fitted maximal effect; nearly all actives have a fitted effect of over 50% in size). The following applies: recombinant CYP3A4, Luciferin-PPXE luminescence; series mostly up to 57.1 µM. The method in brief: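 20 nM human CYP3A4 with 25 uM Luciferin-PPXE (at KM) in 200 mM KPO4, preincubated 10 min with compound; NADPH regeneration started a 60 min RT reaction. Luciferin detected by luminescence, normalized to 57 uM ketoconazole as full inhibition.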

In test [16] the target is Cytochrome P450 2D6 (Homo sapiens) (UniProt P10635). Description: qHTS Assay for Inhibitors and Substrates of Cytochrome P450 2D6 (AID 891; active means well fitted curve in the direction sought with a large enough effect; an effect the other way counts as inactive or inconclusive; further: potency means the concentration at half of the fitted maximal effect; nearly all actives have a fitted effect of over 60% in size). The note with it: recombinant CYP2D6, luciferin-ME EGE luminescence; series mostly up to 57.1 µM. Put shortly: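 Human CYP2D6 (5 nM) with 30 uM Luciferin-ME EGE (at Km) in 100 mM KPO4, compound preincubated 10 min, then NADPH regeneration system for 60 min at room temperature. Luciferin read by luminescence; normalized to 1.43 uM quinidine.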

The mark [17] stands for this setting: measured here: cell count channel max response.
[18] abbreviates: measured here: lipid channel max response.

Glucocorticoid receptor (Homo sapiens), sequence (P04150 whole entry, looked up, the tested form may be a part): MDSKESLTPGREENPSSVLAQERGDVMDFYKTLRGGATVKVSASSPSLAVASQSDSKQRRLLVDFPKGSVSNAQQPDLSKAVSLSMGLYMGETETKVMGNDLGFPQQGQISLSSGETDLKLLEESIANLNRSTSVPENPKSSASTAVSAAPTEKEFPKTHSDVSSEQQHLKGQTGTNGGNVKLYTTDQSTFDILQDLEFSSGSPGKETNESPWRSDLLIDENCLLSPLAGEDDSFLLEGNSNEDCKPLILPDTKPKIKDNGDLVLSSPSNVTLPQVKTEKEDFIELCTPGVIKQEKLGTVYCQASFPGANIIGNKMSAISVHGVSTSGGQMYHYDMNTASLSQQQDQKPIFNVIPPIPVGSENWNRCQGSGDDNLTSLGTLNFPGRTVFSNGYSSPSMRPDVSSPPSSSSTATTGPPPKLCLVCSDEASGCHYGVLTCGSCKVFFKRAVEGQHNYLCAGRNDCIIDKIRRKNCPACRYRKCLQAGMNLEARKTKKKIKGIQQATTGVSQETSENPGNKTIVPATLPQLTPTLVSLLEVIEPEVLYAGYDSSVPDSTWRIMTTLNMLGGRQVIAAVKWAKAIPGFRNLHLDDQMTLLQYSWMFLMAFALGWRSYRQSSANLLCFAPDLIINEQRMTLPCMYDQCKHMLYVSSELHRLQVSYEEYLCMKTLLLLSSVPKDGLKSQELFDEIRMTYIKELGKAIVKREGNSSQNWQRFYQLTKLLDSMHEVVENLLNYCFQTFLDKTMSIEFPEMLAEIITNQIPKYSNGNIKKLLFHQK
Cytochrome P450 1A2 (Homo sapiens), sequence (P05177 whole entry, looked up): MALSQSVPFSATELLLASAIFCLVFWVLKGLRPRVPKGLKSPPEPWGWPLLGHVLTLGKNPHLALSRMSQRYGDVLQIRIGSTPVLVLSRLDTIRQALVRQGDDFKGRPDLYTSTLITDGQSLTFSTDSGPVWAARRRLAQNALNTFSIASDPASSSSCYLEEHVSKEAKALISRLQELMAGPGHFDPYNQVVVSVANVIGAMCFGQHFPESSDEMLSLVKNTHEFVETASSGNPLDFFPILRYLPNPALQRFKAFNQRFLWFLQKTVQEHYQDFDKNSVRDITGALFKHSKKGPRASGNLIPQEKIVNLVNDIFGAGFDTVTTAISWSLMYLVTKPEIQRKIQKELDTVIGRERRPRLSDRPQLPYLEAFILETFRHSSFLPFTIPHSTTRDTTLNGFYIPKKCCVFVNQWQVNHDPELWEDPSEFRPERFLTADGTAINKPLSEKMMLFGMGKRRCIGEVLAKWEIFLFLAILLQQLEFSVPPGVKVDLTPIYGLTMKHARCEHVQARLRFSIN
Lysosomal acid glucosylceramidase (Homo sapiens), sequence (P04062 whole entry, looked up): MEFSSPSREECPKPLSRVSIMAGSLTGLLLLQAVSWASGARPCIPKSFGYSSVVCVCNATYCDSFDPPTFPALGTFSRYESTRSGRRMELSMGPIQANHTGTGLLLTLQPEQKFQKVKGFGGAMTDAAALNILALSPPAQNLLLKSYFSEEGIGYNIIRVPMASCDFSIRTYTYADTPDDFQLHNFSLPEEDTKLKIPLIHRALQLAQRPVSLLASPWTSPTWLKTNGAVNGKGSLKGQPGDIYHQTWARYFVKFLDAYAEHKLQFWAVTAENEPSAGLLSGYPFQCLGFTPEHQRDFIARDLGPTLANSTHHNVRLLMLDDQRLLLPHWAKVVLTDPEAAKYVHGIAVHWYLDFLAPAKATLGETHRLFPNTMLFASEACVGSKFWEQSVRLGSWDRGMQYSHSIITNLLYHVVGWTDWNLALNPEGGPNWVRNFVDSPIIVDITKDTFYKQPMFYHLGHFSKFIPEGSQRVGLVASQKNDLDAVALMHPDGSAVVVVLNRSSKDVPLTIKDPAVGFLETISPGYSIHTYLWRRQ
Cytochrome P450 3A4 (Homo sapiens), sequence (P08684 whole entry, looked up): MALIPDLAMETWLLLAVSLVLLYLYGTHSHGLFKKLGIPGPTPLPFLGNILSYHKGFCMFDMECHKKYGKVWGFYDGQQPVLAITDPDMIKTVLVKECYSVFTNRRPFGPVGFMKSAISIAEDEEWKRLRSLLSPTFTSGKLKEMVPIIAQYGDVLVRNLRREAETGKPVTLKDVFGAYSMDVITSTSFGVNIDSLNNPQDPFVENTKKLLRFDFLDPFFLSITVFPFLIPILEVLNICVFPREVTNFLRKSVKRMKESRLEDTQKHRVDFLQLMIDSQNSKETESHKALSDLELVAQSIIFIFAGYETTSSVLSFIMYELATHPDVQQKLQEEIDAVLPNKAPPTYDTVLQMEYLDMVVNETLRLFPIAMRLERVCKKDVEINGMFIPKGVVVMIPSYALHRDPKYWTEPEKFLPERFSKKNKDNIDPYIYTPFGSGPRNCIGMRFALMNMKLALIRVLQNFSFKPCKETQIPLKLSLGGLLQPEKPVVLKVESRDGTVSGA
3',5'-cyclic-AMP phosphodiesterase 4B (Homo sapiens), sequence (Q07343 whole entry, looked up): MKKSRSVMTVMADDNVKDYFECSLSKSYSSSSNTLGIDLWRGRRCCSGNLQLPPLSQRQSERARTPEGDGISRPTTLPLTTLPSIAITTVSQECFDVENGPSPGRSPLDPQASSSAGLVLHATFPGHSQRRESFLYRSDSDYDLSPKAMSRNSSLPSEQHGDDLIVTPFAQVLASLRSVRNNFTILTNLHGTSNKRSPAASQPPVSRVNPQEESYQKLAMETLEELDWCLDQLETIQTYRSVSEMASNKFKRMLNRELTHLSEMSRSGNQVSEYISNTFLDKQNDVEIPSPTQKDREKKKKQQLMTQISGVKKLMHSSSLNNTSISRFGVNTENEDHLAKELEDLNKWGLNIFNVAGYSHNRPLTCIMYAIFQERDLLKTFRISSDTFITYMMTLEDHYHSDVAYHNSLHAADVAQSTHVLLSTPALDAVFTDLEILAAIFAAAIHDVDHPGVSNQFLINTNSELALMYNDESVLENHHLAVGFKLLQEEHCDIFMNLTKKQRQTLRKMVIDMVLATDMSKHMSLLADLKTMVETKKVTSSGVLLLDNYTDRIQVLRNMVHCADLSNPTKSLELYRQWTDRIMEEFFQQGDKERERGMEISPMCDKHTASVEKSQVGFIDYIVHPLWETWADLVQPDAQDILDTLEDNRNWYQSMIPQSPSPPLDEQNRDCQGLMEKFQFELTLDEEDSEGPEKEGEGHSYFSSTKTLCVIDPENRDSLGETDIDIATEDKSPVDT
Cytochrome P450 2D6 (Homo sapiens), sequence (P10635 whole entry, looked up): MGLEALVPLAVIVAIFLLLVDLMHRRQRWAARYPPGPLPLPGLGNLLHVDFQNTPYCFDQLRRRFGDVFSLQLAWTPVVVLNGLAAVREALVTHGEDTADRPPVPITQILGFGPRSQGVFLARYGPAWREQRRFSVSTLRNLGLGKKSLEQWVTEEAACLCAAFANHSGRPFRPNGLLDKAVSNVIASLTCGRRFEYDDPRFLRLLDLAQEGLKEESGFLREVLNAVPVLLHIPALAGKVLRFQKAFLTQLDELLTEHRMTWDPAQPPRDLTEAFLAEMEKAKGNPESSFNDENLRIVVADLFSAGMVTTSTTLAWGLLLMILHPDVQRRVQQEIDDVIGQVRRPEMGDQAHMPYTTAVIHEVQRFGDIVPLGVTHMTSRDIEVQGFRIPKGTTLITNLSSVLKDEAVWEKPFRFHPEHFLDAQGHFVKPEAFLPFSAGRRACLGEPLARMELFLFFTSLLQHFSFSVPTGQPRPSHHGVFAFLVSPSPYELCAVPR
Ubiquitin carboxyl-terminal hydrolase 1 (Homo sapiens), sequence (O94782 whole entry, looked up): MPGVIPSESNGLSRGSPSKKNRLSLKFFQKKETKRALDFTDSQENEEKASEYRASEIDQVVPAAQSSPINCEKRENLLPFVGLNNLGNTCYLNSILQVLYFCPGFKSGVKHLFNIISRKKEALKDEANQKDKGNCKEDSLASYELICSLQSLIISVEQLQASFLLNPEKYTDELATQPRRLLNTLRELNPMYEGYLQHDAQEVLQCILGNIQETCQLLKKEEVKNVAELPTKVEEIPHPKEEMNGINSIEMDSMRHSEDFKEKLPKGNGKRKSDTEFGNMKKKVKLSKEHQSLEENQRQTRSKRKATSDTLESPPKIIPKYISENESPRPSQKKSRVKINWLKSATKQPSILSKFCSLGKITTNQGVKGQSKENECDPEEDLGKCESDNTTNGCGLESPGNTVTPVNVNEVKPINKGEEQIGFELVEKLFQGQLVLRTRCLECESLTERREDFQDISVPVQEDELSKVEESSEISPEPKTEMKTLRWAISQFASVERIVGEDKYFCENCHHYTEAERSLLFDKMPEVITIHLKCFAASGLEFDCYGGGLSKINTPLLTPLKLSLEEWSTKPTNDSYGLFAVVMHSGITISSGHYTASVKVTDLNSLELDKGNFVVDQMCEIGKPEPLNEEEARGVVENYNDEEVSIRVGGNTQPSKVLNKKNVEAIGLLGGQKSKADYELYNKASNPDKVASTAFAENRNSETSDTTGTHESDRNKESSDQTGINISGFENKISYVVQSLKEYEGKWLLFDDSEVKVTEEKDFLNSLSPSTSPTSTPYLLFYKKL

With `O=C(Nc1ccccc1)N1CCCC2(CCN(C(=O)Oc3ccccc3)CC2)C1`, the Potency in [1] was > 20 µM (inactive); in test [2] it was > 11.4 µM (inactive); in test [4] it was 25.1 µM (active); in [6], > 46 µM (inactive). The result in test [3], in test [5] and in test [9] was inactive. In addition, the Potency result in test [7] and in test [8] was “inactive” in each case.

Take `CN1CCCCC1c1ccc(-c2cccnc2)nc1` (configuration not stated): the Potency result in [8] and in test [11] was “inactive” each time. For the same compound, in test [10], the activity change, negative = inhibition is 6.38% (inactive). In addition, the max response is 12.4% in test [10] (setting [17]) and 21.9% in [10] (setting [18]). Further, the outcome in test [9] was inactive.

Consider `CCCN1CCc2cc(O)cc3c2C1Cc1ccc(O)c(O)c1-3` (configuration not stated), for which the result in test [9] was inactive.

As for `COc1ccccc1CN1CC[C@@]2(CCCN(C(=O)Oc3ccccc3)C2)C1`, the results for the Potency in [2], in [4] and in test [6] were > 11.4 µM (inactive), 10 µM (active) and > 46 µM (inactive), respectively. In addition, the outcome in test [3], in test [5], in test [12] and in test [9] was inactive. Moreover, the Potency entry in test [7] and in test [8] was “inactive” throughout. Moreover, the activity change, negative = inhibition in test [10] was 7.75% (inactive). Also, the max response came to 2.61% in test [10] (setting [17]) and 13.6% in test [10] (setting [18]).

In the case of `c1ccc(CN2CC[C@@]3(CCCNC3)C2)cc1`, the Potency in [2] was > 11.4 µM (inactive); in [6], > 46 µM (inactive). Also, the outcome in [3], in test [5] and in [9] was inactive. Moreover, the Potency entry in [4], in test [7] and in test [8] was “inactive” each time. In addition, the activity change, negative = inhibition in [13] is 2.89% (inactive); in test [10] it was 3.83% (inactive). In addition, the activation in [14] was 10.9% (inactive). The results for the max response in test [10] (setting [17]) and in test [10] (setting [18]) were 8.29% and 14.7%, respectively.

For the compound `O=C(Oc1ccccc1)N1CCC[C@@]2(CCN(Cc3ccccc3)C2)C1`, the Potency is > 20 µM (inactive) in [1], > 11.4 µM (inactive) in test [2], 15.8 µM (active) in test [4] and > 46 µM (inactive) in test [6]. Moreover, the outcome in test [3], in test [5], in test [12] and in test [9] was inactive. For the same compound, the Potency entry in test [7] and in test [8] was “inactive” each time.

In the case of `N#Cc1ccc(CN2CC[C@@]3(CCCN(C(=O)Oc4ccccc4)C3)C2)cc1`, the Potency in test [2] was > 11.4 µM (inactive); in test [4], 12.6 µM (active); in test [15], 7.94 µM (active); in test [16], 3.16 µM (active). For the same compound, the result in test [3], in test [5], in test [12] and in test [9] was inactive. In addition, the activity change, negative = inhibition in test [13] is -16.4% (inactive); in test [10], 4.98% (inactive). Moreover, the Potency entry in test [7] and in [8] was “inactive” each time. Besides, the max response in test [10] (setting [17]) came to 20.4%; in test [10] (setting [18]), 28.4%.

In the case of `CC(C)CN1CC[C@@]2(CCCN(C(=O)c3ccncc3)C2)C1`, the Potency in test [2] is > 11.4 µM (inactive); in test [6], > 46 µM (inactive). In addition, the outcome in test [3], in test [5], in test [12] and in [9] was inactive. Also, the activity change, negative = inhibition was -22.2% (inactive) in [13] and 2.73% (inactive) in [10]. Further, the Potency entry in test [7] was “inactive”. In addition, the max response is -1.41% in test [10] (setting [17]) and 4.49% in [10] (setting [18]).

With `CN1CCCC2(CCN(C(=O)c3csnn3)CC2)C1`, the Potency in [2] is > 11.4 µM (inactive); in test [6] it was > 46 µM (inactive). Besides, the outcome in test [3], in test [12] and in test [9] was inactive. In addition, the Potency result in test [4] and in test [7] was “inactive” each time. In addition, the activity change, negative = inhibition in test [13] was -27.8% (inactive); in test [10], -1.92% (inactive). Besides, the results for the max response in test [10] (setting [17]) and in [10] (setting [18]) were -8.1% and -6.49%, respectively.
